The target in assay [1] is T1, Serine/threonine-protein kinase TAO3 (Homo sapiens) (UniProt Q9H2K8).
T1 sequence (whole entry): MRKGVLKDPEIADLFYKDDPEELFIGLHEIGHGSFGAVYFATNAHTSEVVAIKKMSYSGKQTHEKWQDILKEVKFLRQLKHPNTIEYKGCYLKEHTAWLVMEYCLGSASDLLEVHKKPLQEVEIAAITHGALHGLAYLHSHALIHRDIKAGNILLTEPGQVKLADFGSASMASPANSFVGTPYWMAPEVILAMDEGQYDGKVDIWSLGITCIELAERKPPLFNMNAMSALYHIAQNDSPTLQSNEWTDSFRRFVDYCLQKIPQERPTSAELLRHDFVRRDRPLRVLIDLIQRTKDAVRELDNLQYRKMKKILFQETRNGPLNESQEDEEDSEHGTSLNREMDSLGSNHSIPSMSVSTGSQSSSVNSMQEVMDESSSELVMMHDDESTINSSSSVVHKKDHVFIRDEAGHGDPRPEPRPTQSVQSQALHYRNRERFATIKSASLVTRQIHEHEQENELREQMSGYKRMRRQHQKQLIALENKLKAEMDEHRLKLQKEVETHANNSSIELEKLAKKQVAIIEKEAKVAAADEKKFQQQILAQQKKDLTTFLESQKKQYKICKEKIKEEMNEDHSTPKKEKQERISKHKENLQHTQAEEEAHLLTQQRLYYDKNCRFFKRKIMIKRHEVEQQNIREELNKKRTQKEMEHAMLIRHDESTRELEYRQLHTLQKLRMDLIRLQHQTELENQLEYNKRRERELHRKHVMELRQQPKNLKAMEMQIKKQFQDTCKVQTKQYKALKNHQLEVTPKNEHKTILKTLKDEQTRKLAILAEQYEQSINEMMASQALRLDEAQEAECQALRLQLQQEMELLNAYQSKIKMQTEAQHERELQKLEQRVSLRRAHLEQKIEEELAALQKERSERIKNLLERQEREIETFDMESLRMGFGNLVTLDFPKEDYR
The conditions noted are these: at 10 µM.

Assay [2] concerns the target T2, Serine/threonine-protein kinase TBK1 (Homo sapiens) (UniProt Q9UHD2).
T2 sequence (whole entry): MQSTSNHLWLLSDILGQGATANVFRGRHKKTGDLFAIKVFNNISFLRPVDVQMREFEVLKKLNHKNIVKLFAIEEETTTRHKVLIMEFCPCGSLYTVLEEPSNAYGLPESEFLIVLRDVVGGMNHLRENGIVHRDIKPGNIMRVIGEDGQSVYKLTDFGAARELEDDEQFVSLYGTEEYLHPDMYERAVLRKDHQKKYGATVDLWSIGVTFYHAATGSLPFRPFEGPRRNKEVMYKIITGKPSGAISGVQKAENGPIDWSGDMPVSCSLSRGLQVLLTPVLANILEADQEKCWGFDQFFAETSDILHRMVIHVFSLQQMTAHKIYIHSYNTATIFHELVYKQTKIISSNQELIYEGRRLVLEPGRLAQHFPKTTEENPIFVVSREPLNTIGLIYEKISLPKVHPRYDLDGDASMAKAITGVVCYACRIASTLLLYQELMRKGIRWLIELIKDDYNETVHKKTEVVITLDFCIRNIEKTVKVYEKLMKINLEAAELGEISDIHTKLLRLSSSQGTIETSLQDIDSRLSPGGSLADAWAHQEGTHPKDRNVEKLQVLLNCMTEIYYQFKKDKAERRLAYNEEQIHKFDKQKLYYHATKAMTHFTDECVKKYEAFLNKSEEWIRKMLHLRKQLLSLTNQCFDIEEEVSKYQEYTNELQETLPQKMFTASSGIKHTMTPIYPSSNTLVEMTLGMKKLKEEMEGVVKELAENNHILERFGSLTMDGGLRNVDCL
The conditions noted are these: at 1 µM.

Assay [3] addresses T2, Serine/threonine-protein kinase TBK1 (Homo sapiens). The conditions noted are these: at 10 µM.
The target of assay [4] is T3, TGF-beta receptor type-1 (Homo sapiens) (UniProt P36897).
T3 sequence (whole entry): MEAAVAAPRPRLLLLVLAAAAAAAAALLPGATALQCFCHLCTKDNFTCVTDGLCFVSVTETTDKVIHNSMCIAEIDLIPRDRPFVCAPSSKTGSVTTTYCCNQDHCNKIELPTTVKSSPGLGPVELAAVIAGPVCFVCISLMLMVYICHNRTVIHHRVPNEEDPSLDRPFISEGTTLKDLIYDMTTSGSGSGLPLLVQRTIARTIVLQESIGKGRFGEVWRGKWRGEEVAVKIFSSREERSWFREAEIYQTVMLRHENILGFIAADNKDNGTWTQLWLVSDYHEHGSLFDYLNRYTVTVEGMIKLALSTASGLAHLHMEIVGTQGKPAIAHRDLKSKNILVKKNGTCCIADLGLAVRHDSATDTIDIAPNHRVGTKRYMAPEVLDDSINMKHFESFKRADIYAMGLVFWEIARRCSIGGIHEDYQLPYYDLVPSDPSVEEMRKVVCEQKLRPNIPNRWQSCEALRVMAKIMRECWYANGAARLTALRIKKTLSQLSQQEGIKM
Conditions: at 1 µM.

In assay [5] the target is T3, TGF-beta receptor type-1 (Homo sapiens). Conditions: at 10 µM.
The target in assay [6] is T4, Inhibitor of nuclear factor kappa-B kinase subunit alpha (Homo sapiens) (UniProt O15111).
T4 sequence (whole entry): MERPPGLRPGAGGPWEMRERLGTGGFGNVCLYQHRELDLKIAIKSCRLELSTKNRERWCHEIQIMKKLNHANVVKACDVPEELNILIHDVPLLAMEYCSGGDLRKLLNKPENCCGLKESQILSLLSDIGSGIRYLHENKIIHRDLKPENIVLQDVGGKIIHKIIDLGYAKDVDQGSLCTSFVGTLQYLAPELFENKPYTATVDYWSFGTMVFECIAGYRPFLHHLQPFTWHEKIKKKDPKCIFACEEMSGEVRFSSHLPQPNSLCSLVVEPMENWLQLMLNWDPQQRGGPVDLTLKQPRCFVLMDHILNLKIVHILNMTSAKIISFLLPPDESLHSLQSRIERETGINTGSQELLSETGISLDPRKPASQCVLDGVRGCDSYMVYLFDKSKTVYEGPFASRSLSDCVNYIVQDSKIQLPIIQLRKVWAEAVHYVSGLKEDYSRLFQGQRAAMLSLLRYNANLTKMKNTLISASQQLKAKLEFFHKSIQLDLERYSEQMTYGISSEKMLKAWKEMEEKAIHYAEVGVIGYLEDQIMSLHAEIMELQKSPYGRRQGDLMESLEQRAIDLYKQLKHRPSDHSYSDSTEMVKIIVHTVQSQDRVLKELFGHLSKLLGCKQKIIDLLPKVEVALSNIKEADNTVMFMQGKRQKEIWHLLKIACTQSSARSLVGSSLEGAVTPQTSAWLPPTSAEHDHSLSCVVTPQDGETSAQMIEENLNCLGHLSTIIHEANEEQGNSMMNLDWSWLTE
The conditions noted are these: at 1 µM.

Assay [7] deals with T5, Inhibitor of nuclear factor kappa-B kinase subunit beta (Homo sapiens) (UniProt O14920).
T5 sequence (whole entry): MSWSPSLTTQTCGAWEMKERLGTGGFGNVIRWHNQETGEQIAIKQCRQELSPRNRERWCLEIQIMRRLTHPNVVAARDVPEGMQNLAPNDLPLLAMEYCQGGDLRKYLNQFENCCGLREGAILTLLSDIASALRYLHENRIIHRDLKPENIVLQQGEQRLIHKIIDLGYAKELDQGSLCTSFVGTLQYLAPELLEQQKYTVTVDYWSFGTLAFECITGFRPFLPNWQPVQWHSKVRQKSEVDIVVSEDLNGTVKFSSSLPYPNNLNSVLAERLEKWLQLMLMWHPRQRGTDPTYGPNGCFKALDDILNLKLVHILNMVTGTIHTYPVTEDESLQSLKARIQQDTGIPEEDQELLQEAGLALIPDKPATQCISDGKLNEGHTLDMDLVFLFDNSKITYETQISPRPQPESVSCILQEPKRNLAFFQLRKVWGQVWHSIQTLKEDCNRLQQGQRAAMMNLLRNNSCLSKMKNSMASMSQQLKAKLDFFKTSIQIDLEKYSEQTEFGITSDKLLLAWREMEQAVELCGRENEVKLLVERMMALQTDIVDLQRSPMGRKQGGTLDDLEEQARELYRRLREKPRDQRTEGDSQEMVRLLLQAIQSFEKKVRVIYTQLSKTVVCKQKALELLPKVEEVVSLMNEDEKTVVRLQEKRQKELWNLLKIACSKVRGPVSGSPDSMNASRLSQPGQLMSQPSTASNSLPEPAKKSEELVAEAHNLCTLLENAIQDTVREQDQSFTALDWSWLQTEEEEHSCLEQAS
Conditions: at 1 µM.

Assay [8] addresses T5, Inhibitor of nuclear factor kappa-B kinase subunit beta (Homo sapiens). Conditions: at 10 µM.
Assay [9] concerns the target Insulin receptor (Homo sapiens) (UniProt P06213). The conditions noted are these: at 1 µM.

SMILES strings stand for the structures.

Chain of Insulin receptor (Homo sapiens) (P06213 28-758 limits assumed): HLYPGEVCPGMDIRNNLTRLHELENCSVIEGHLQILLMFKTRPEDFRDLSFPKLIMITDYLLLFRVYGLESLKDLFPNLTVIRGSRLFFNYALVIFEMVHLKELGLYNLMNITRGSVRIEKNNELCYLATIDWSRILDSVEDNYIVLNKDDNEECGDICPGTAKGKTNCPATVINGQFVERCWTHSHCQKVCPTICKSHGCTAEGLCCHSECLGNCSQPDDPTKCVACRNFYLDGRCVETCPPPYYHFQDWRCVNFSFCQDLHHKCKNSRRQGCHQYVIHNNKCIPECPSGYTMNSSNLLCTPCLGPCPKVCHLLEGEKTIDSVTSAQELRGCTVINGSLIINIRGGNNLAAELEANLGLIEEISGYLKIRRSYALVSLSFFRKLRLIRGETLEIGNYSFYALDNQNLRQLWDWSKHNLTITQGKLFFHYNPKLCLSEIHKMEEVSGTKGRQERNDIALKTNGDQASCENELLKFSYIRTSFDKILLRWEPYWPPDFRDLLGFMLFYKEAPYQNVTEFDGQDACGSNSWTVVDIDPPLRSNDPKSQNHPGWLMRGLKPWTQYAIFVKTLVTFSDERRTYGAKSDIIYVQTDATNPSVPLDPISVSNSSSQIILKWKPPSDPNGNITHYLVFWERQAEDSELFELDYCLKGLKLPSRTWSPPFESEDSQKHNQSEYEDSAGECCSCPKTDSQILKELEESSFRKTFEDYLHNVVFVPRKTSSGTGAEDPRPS
Chain of Insulin receptor (Homo sapiens) (P06213 763-1382 limits assumed): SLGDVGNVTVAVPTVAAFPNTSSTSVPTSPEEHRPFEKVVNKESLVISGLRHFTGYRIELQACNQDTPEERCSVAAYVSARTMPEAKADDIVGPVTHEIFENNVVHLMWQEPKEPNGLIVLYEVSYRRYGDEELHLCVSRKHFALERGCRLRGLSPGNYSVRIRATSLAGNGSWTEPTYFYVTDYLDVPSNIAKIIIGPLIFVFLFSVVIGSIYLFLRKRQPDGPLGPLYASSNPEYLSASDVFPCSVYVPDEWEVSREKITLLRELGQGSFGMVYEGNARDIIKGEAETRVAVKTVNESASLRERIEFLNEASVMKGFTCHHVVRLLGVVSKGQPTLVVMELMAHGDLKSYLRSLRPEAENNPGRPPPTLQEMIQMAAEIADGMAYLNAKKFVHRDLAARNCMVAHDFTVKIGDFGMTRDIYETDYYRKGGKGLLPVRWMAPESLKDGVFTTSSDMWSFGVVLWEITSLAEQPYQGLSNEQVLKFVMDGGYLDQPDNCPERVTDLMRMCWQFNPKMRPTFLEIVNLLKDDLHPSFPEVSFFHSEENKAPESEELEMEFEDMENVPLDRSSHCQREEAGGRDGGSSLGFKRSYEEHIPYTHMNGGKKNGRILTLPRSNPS

Take `COc1cc2ncnc(N3CCN(C(=O)Nc4ccc(Oc5ccccc5)cc4)CC3)c2cc1OC`: the residual activity (commonly the signal under treatment as a percentage of the control signal) in assay [1] was found to be 77%; in assay [2], 57%; in assay [3] it was 53%; in assay [4], 80%; in assay [5] it was 76%; in assay [6], 103%. The residual activity in assay [7] was found to be 113%; in [8] it was 115%; in assay [9], 115%.

The record behind these values is ChEMBL document CHEMBL2218924, “A broad activity screen in support of a chemogenomic map for kinase signalling research and drug discovery” (Biochem J, 2013).
